LYPLA2 counter: counter-screen for PME1 inhibitors: inhibitors of human LYPLA2 | O95372 | recombinant LYPLA2, FP-Rh probe fluorescence polarization | inhibition, % at 5.9 µM | hit rate 0.38% among 320,000;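 active means inhibition above the screen-wide mean plus 3 SD, limit set per campaign, cut at about 26% in these data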
LYPLA1 counter: blocks human lysophospholipase 1, a PME1 counter-screen; recombinant LYPLA1, FP-Rh probe fluorescence polarization; O75608; AID 2174; inhibition, % at 5.9 µM; hit rate 0.16% among 320,000;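 active means inhibition above the mean of all tested compounds plus 3 SD, set per campaign, cut at about 14% in these data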;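 further: inhibitors block serine hydrolase probe labeling of LYPLA1 so polarization falls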
Target sequence (O75608 whole entry, looked up): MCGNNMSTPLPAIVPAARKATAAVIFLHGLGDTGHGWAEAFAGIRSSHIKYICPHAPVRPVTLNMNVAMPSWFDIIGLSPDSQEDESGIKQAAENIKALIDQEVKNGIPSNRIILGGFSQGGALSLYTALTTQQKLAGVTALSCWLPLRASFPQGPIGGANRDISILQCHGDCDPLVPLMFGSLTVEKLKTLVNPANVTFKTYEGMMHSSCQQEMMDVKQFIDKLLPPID
PME-1 inh: PME-1 (human) inhibition; Q9Y570; recombinant PME-1, FP-Rh probe fluorescence polarization; inhibition, % at 5.9 µM; hit rate 0.53% among 320,000; AID 2130;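 active means inhibition above the campaign mean of all compounds plus 3 SD, cut at about 26% in these data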;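 further: competitive labeling of PME-1 active site by serine hydrolase directed probe; inhibitors block probe labeling so polarization falls and inhibition rises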
Target sequence (Q9Y570 whole entry, looked up): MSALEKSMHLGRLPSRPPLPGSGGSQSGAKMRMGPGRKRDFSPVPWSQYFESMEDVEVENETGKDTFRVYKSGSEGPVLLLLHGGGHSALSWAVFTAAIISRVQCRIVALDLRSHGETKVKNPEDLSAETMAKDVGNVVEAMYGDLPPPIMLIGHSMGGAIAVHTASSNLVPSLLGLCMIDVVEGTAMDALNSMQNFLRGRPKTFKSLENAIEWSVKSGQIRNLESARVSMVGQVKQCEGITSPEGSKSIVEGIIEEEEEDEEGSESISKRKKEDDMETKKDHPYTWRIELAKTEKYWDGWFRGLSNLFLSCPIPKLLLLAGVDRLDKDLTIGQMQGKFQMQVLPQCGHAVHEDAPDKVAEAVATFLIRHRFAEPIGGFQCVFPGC
GSTO1 inh: counter-screen for RBBP9 inhibitors: inhibitors of human GSTO1 | hit rate 1.1% among 300,000 | recombinant GSTO1, activity-based probe fluorescence polarization | P78417 | AID 1974 | inhibition, % at 5.96 µM;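 active means inhibition above the campaign mean inhibition plus 3 SD, cut at about 35% in these data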
Fam108B inh: counter-screen for RBBP9 inhibitors: inhibitors of mouse Fam108B; recombinant Fam108B, FP-Rh probe fluorescence polarization; inhibition, % at 9.51 µM; hit rate 0.33% among 300,000;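 active means inhibition above the screen mean inhibition plus 3 SD, computed separately per campaign, cut at about 18% in these data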;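 further: inhibitors lower polarization as less probe binds the enzyme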
PAD4 inh: inhibitors of human PAD4 | recombinant PAD4, RCA probe fluorescence polarization | hit rate 0.41% among 330,000 | AID 485272 | inhibition, % at 6.36 µM | Q9UM07;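 active means percent inhibition above a cutoff equal to the mean of all tested compounds plus 3 SD, cut at about 15% in these data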
Fam108b confirm: confirmation of mouse Fam108b serine hydrolase inhibitors | shares compounds with Fam108B inh | recombinant Fam108b, FP-Rh probe fluorescence polarization | inhibition, % at 9.51 µM | hit rate 44% among 930;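 active means inhibition above a limit from the primary screen, the mean over all compounds plus 3 SD, cut at about 19% in these data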;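 further: inhibitors free the probe so polarization falls as inhibition rises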
Fam108b ABPP HTS: inhibits mouse Fam108b in gel-based ABPP. shares compounds with Fam108B inh. recombinant Fam108b, fluorophosphonate probe. inhibition, % at 20 µM. hit rate 44% among 260; in the data active means inhibition above about 40%
GSTO1 inh conf: confirmation of human GSTO1 inhibitors. shares compounds with GSTO1 inh. recombinant GSTO1, probe fluorescence polarization. inhibition, % at 5.96 µM. hit rate 54% among 2,400;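 active means inhibition above the primary screen's cutoff, its mean inhibition plus 3 SD, cut at about 35% in these data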;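 further: loss of polarization as inhibitors block binding of rhodamine sulfonate ester activity probe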
LYPLA1 conf: LYPLA1 (human) inhibition, confirmation counter-screen | shares compounds with LYPLA1 counter | recombinant LYPLA1, FP-Rh probe fluorescence polarization | inhibition, % at 5.9 µM | hit rate 69% among 480 | AID 2233;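 active means mean inhibition across replicates above the hit cutoff set in the primary screen, cut at about 15% in these data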;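 further: loss of FP-Rh probe labeling of LYPLA1 seen as lower polarization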
A number is an active result; i = inactive; nt = no result shown. Only some compounds are listed: those with a hit (about 1.8% of all), similar ones and a draw of the others.

SMILES | LYPLA2 counter | LYPLA1 counter | PME-1 inh | GSTO1 inh | Fam108B inh | PAD4 inh | Fam108b confirm | GSTO1 inh conf | others
Cc1ccc(C(=O)N/N=C/c2ccc(-c3ccc(Br)cc3[N+](=O)[O-])o2)o1 | i | 18.3 | 53.1 | 65.8 | 19.1 | i | i | i | LYPLA1 conf=i
Cc1ccc(/C=C2\SC(=S)N(/N=C/c3cc([N+](=O)[O-])ccc3O)C2=O)o1 | i | i | i | 49.7 | 25.2 | i | 25.5 | 43.3
O=C1C(=O)c2ccc(-c3ccccc3)cc2-c2ccccc21 | i | i | i | 87.4 | 54.4 | i | 69.3 | 90.6 | Fam108b ABPP HTS=i
COc1cc(CN2CCC(n3nccc3NC(=O)c3ccc4c(c3)OCO4)CC2)ccc1O | i | i | i | i | i | i | nt | nt
COc1ccc(C2N(C(=O)CN3CCCC3)CCCN2S(=O)(=O)c2ccccc2)cc1 (centres undefined) | i | i | i | i | i | i | nt | nt
CC(=O)N1N=C(c2ccco2)CC1c1cccs1 (centres undefined) | i | i | i | i | i | i | nt | nt
O=C(Nc1cccc(C(F)(F)F)c1)c1ccc2nc(-c3ccco3)c(-c3ccco3)nc2c1 | i | i | 30.1 | 49.7 | 52.4 | i | i | i
CSCC[C@H](NC(=O)[C@@H]1Cc2ccccc2CN1)C(=O)Nc1ccc2c(c1)OCO2 | i | i | i | i | i | i | nt | nt
CCOc1ccc(-c2csc(/C(C#N)=C\c3ccc(O)c([N+](=O)[O-])c3)n2)cc1 | i | i | i | 43.1 | 25.0 | i | i | 53.9
CCOc1ccc(C(=O)NCC(=O)N2CCC3CCCCC3C2)cc1OCC (centres undefined) | i | i | i | i | i | i | nt | nt
Cc1cc(C)cc(C(=O)NC(=S)Nc2ccc3c(c2)OCCO3)c1 | i | i | i | i | i | i | nt | nt
O=C1CCN(S(=O)(=O)c2cc(C(F)(F)F)ccc2Cl)CC1 | i | i | i | nt | nt | i | nt | nt
CCCCCCCCCCCCCCCC[n+]1ccc(/C=N/O)cc1 | i | 14.9 | 56.4 | i | 40.8 | i | 44.5 | nt | LYPLA1 conf=19.6
O=C(O)c1ccc2c(c1)C(=O)/C(=C\c1ccco1)C2=O | i | i | i | 40.0 | 18.4 | i | i | 50.0
C/C(=N\NC(=O)c1cccc(Cl)c1)C1C(=O)c2ccccc2C1=O | i | 24.3 | i | i | 30.9 | i | 34.4 | nt | LYPLA1 conf=28.4
CCOc1ccc(C2Nc3cccc4cccc(c34)N2)cc1OC | i | i | i | 44.6 | 25.2 | i | i | i
O=S(=O)(c1cc(O)ccc1O)c1cccc2c(S(=O)(=O)c3cc(O)ccc3O)cccc12 | i | i | i | 64.3 | 36.3 | i | 31.6 | i | Fam108b ABPP HTS=55.0
CCn1nc([N+](=O)[O-])c(C(C#N)c2nc3cc(C(F)(F)F)ccc3s2)c(Cl)c1=O (centres undefined) | i | i | 56.4 | 50.7 | 43.0 | i | 38.4 | 50.9 | Fam108b ABPP HTS=65.0
COC(=O)c1cc(S(=O)(=O)N2CCOCC2)c(Cl)cc1N1CCOCC1 | i | i | i | i | i | i | nt | nt
Brc1cccc(C2Nc3cccc4cccc(c34)N2)c1 | i | i | i | 40.4 | 21.9 | i | i | i
COc1ccc(NC(=O)c2cc(S(=O)(=O)N3CCc4ccccc43)cn2C)cc1OC | i | i | i | i | i | i | nt | nt
COc1ccc(N(CC(=O)NC2CCCC2)C(=O)CCC(=O)Nc2cc(C)on2)cc1OC | i | i | i | i | i | i | nt | nt
O=C(O)CCCNc1cc(N2CCN(C(=O)c3ccco3)CC2)c2noc3c2c1C(=O)c1ccccc1-3 | i | 18.1 | i | 53.4 | 35.3 | i | 40.8 | i | Fam108b ABPP HTS=75.0;LYPLA1 conf=18.5
COc1ccc(OC)c(/C=N/NC(=O)c2ccc3nc[nH]c3c2)c1 | i | i | i | i | i | i | nt | nt
Brc1ccc(C2Nc3cccc4cccc(c34)N2)o1 | i | i | i | 53.5 | 26.1 | i | i | i
SMILES | LYPLA2 counter | LYPLA1 counter | PME-1 inh | GSTO1 inh | Fam108B inh | PAD4 inh | Fam108b confirm | GSTO1 inh conf | others
CC1=NN(c2ccccc2)C(=O)/C1=C/c1c(O)n(-c2ccc(F)c(Cl)c2)[nH]c1=O | i | 26.0 | 68.0 | i | 66.8 | i | 65.4 | nt | Fam108b ABPP HTS=i;LYPLA1 conf=i
Cc1nc(S/C(=C/c2ccc(-c3cc(Cl)ccc3C)o2)C(=O)O)n[nH]1 | i | 25.8 | 34.2 | i | 24.9 | i | 18.3 | nt | LYPLA1 conf=27.6
O=C(C1CCN(S(=O)(=O)Cc2ccccc2)CC1)N1CCN(c2ncccn2)CC1 | i | i | i | i | i | i | nt | nt
CN(C)C(=O)COc1ccc(S(=O)(=O)c2ccc(OCC(=O)N(C)C)cc2)cc1 | i | i | i | i | i | i | nt | nt
COc1ccc(-n2ccn(CC(=O)Nc3ccc(OC)cc3OC)c(=O)c2=O)cc1 | i | i | i | i | i | i | nt | nt
C[C@H](CO)N1C[C@H](C)[C@@H](CN(C)S(=O)(=O)c2cccs2)Oc2ccc(NC(=O)Cn3cnnn3)cc2C1=O | nt | nt | nt | nt | nt | i | nt | nt
O=C(N/N=C/c1cc(Cl)c(O)c(Cl)c1)c1cc2c(ccc3ccccc32)o1 | i | 24.1 | 57.2 | 37.2 | 36.9 | i | 51.9 | nt | LYPLA1 conf=i
COc1cc(N=Nc2cccc(S(N)(=O)=O)c2)c2ccccc2c1N | i | 14.2 | 29.7 | i | 34.0 | i | i | nt | LYPLA1 conf=i
O=C(c1ccc2c(=O)n3c(nc2c1)CCCCC3)N1CCN(c2ccc([N+](=O)[O-])cc2)CC1 | i | i | i | i | i | i | nt | nt
O=c1/c(=C\c2cc([N+](=O)[O-])cc([N+](=O)[O-])c2O)sc2nc3ccccc3n12 | i | 15.8 | i | i | 52.0 | i | 39.4 | nt | LYPLA1 conf=i
COc1cc([N+](=O)[O-])ccc1N | i | i | i | i | i | i | nt | nt
CCC1=C(c2cc(OC)c(OC)c(OC)c2)C2(CCCC2)C(=O)O1 | i | i | i | i | i | i | nt | nt
O=c1[nH]cnc2cc(-c3ccc(Br)cc3)sc12 | i | i | i | i | i | i | nt | nt
O=C1/C(=C/C=C/c2ccco2)SC(=S)N1c1ccc(O)cc1 | i | i | i | 45.9 | 19.4 | i | i | i
CC(=O)Nc1ccc(NS(=O)(=O)c2ccccc2)c2ccccc12 | i | i | i | i | i | i | nt | nt
COc1cccc(CNC(=O)CCCSc2ccccc2)c1 | i | i | i | i | i | i | nt | nt
Cn1c2ccccc2c(=O)n2c(=O)c3ccccc3cc12 | i | i | i | 78.1 | 28.7 | 68.7 | i | i
CCOc1cc(/C=C2/SC(=S)N(Cc3ccccc3)C2=O)ccc1O | i | i | i | i | i | i | nt | nt
Cc1nc(S/C(=C/c2ccc(-c3ccc(C(=O)O)cc3)o2)C(=O)O)n[nH]1 | i | i | i | i | i | i | nt | nt
O=C(COC(=O)c1ccc(Br)cc1)NCc1ccccc1 | i | i | i | i | i | i | nt | nt

High-throughput results (PubChem)
